# In the library only some 1.4% were active in any assay of this set; here they are far more common.
# ALOX12 inh: Primary qHTS assay for inhibitors of human arachidonate 12S-lipoxygenase (ALOX12): Round 2 | Polyunsaturated fatty acid lipoxygenase ALOX12 (Homo sapiens), P18054 | purified 12hLO, xylenol orange hydroperoxide absorbance | Potency, µM (series often up to 108 µM), for inactives: at the highest dose activity change, negative = inhibition, hits mostly inhibitors | hit rate 1.1% among 580,000 | AID 1671190, 2021; also: potency is read from the fitted curve at half-maximal effect; % is scaled to controls: 0 for no effect and ±100 for the full control effect
# Target sequence (P18054 whole entry, looked up): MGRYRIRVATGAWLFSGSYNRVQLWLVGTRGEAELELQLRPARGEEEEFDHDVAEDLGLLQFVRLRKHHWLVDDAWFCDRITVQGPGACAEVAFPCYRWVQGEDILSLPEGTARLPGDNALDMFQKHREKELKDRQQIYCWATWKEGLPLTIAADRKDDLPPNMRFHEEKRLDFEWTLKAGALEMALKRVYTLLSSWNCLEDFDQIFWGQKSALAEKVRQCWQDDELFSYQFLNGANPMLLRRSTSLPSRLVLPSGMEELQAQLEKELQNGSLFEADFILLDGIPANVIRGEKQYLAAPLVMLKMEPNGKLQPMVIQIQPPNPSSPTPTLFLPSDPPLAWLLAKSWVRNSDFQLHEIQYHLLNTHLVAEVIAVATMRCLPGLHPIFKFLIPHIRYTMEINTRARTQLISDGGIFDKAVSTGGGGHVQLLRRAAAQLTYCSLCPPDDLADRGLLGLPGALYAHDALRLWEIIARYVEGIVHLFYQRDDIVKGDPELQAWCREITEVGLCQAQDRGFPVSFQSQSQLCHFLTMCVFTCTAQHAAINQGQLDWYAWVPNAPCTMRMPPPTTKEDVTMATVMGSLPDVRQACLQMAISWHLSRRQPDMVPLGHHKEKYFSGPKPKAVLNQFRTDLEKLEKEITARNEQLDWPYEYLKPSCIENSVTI
#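 Purified human 12hLO (150 nM final) in 25 mM Hepes, 0.01% Triton X-100, pH 7.0 was preincubated 15 min at room temperature with compound. Then 40 uM arachidonic acid was added, 30 min. Hydroperoxide was read by Fe-XO absorbance ratio 573/405 nm.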
# p53 reactivator: qHTS assay for re-activators of p53 using a Luc reporter; H1299 p53-A138V BP100-luciferase reporter, luminescence, 24 h; Potency, µM (titrated, usually from 92.2 µM), inactives show at the top dose activity change, positive = activation, usual class: activators; hit rate 0.063% among 320,000; also: potency is read from the fitted curve at half-maximal effect; % of control where 0% means no effect; nearly all actives have a fitted effect of over 45% in size
#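 p53-null H1299 cells stably carrying temperature-sensitive p53-A138V and a BP100-luciferase reporter were pinned with compounds (4-point, 1:5 series) and held 24 hrs at 37 deg C. Luminescence was read 10 min after detection reagent.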
# ASM inhibitor: Inhibitors of Secretory Acid Sphingomyelinase (S-ASM): qHTS; Sphingomyelin phosphodiesterase (Homo sapiens), P17405; Potency, µM (top dose mostly 57.5 µM), inactives show at the highest dose activity change, negative = inhibition, actives largely listed as inhibitors; AID 504937, 2011; hit rate 0.006% among 340,000; placental ASM, HMU-PC fluorogenic substrate, 60 min; also: potency is read from the fitted curve at half-maximal effect
#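 qHTS format. ASM enzyme prepared from human placenta hydrolyses the fluorogenic substrate HMU-PC0 (9 uM final) over 60 min at 37 °C after a 10 min compound preincubation.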
# PINK1 expr mod: A Quantitative High throughput Screen to Identify Chemical Modulators of PINK1 Expression | Potency, µM (doses to about 76.6 µM), inactives show at the highest dose activation (PINK1 increase), hits mostly activators | PINK1 immunofluorescence, high-content cytometry, 24 h | AID 624263, 2012 | hit rate 0.2% among 410,000; active = well fitted activation curve with a large enough effect; inconclusive = small, poorly fitted or top-dose-only effect; cell line not stated here; also: potency is read from the fitted curve at half-maximal effect; % of control where 0% means no effect; nearly all actives have a fitted effect of over 65% in size
#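 Decision-based qHTS: stable cells, 24 h exposure to five compound concentrations, CCCP as control. Fixed cells stained for PINK1 plus nuclear, mitochondrial and cell markers, cytometer read.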
# Mm-Cpn inhibitor: Inhibitors of TCP-1 ring complex (TRiC) of Methanococcus maripaludis (MmCpn): qHTS. purified Mm-Cpn ATPase, ADP Transcreener TR-FRET. AID 504842, 2011. Chaperonin Mm-Cpn (Methanococcus maripaludis). Potency, µM (doses to about 76.9 µM), for the others: at the highest dose activity, negative = inhibition, actives largely listed as inhibitors. hit rate 0.031% among 330,000; also: potency is read from the fitted curve at half-maximal effect; % is scaled to controls: 0 for no effect and ±100 for the full control effect; nearly all actives have a fitted effect of over 80% in size
#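 TR-FRET (320 nm excitation; 590 and 665 nm emission) reports ADP made from 10 uM ATP by 25 nM enzyme; compounds were preincubated 10 min, reaction run 30 min, both at 37°C.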
# CCT modulator: High-Throughput Screening for Modulators of Cytosolic Chaperonin Activity; purified chaperonin ATPase assay, HTRF ADP detection, 30 min; activity change, % (concentration not given with the values), hits read low; hit rate 0.3% among 360,000; AID 651819, 2012; in the data active = activity change below about -30%; also: % is scaled to controls: 0 for no effect and ±100 for the full control effect
#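 Nucleotide hydrolysis assay: TRiC at 20–40 nM final (set by batch activity) with 10 uM ATP, 30 min at 37 °C, in presence of 76 uM compound. Detection by competitive ADP HTRF, 30 min ambient.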
# An asterisk follows results filed as active; u = inconclusive; x = no result shown; ! = not confirmed by another sample. Unless noted, calls follow the shape of the dose curve; as a rule, active = well fitted curve in the direction sought with a large enough effect; inconclusive = small, poorly fitted or top-dose-only effect, or another doubt; inactive = no such curve, though single readings can be large; an effect the other way counts as inactive or inconclusive.
SMILES,ALOX12 inh,p53 reactivator,ASM inhibitor,PINK1 expr mod,Mm-Cpn inhibitor,CCT modulator
COc1ccc2ccccc2c1C1CC(=O)N2CN(C)CSC2=C1C#N (centres undefined),u,1.3%,-9.3%,0.2%,0.2%,-5.1
COC(=O)c1cc(-c2ccccc2OC)nc2ccccc12,-11.7%,x,x,x,x,x
Cc1noc(C(C)C)c1C(=O)NCc1ccnc(OC2CCCC2)c1,23.1%,x,x,x,x,x
O=C(CC1=C2CCCCC2N(Cc2ccc(F)cc2)C1=O)NCCc1c[nH]c2ccccc12 (centres undefined),6.1%,x,x,x,x,x
O=C(Nc1nnc(COc2ccc(Cl)cc2)s1)c1ccco1,44.7µM*,0.6%,-3.4%,-0.8%,-0.3%,-1.3
CC(=O)N1N=C(c2cccc(O)c2)CC1c1ccco1 (centres undefined),7.5%,x,x,x,x,x
Cc1cc(C)c2oc(-c3ccc(C)c(NC(=O)/C=C/c4ccco4)c3)nc2c1,50.1µM*,x,x,10.6%,x,x
CCN1/C(=C/c2ccc3cc(C)ccc3[n+]2C)Sc2ccc3sccc3c21,44.7µM*,-2.4%,-11.6%,3.5%,u,0.8
Nc1nccnc1C(=O)NCCSCc1cccs1,5.8%,x,x,x,x,x
Cc1cccc(-c2cc(Nc3ccc(SC#N)cc3)nc(C)n2)c1,-29.5%,x,x,x,x,x
O=C(/C=C/c1ccccc1)NC(=S)NNC(=O)c1cccnc1,0.0%,3.2%,-0.5%,-0.4%,-0.8%,1.5
CCCCN1/C(=C/c2ccc3ccccc3[n+]2CC)Sc2ccccc21,x,-8.7%,-1.0%,11.2µM*,-9.0%,-1.5
CN1C(=O)C(=O)/C(=C(/O)c2ccccc2)C1c1ccc(Br)cc1 (centres undefined),u,x,2.6%,0.1%,0.2%,-0.2
N#Cc1ccc(OCC(=O)OCC(=O)c2ccccc2)cc1,-1.1%,5.7%,2.8%,4.0%,0.9%,-33.2*
Cc1ccccc1C1=C/C(=C(\SS/C(C(=O)c2ccc(OCC(=O)O)c(Cl)c2Cl)=C2\C=C(c3ccccc3C)SS2)C(=O)c2ccc(OCC(=O)O)c(Cl)c2Cl)SS1,5.62µM*,x,-27.2%,35.5µM*,x,-1.0
Cc1ccc2sc(N(CCCN(C)C)C(=O)c3ccc(S(=O)(=O)N(C)Cc4ccccc4)cc3)nc2c1C,28.2µM*,-2.6%,u,-2.3%,-0.4%,2.6
Cc1c(C(=O)Nc2nc3ccccc3[nH]2)oc2c(Cl)cccc12,-0.9%,u,-1.9%,13.6%,0.0%,-30.3*
COc1ccc(S(=O)(=O)N(CC(=O)NC2CC2)Cc2ccccc2)cc1,-19.5%,-0.9%,3.8%,0.5%,-0.4%,2.2
Cc1cc(C[n+]2ccsc2N)c2ncccc2c1,30.2%,-4.0%,-5.7%,1.5%,39.8µM*,2.1
CC(NC(=O)c1ccc(-c2ccco2)cc1)c1ccccc1 (centres undefined),12.6µM*,x,x,x,x,x
CCc1ccc(NC(=S)NCC(C)(C)N2CCOCC2)cc1,0.7%,x,x,x,x,x
O=C(C[C@H]1C(=O)N(C2CCCCC2)C[C@@H]1c1ccccc1)Nc1ccc(Br)cc1,u,x,x,0.8%,x,-53.0*
Nc1cc(N)cc(Cc2ccccc2)c1,u,x,x,1.6%,x,-1.5
Fc1cc(Br)ccc1NC(=S)NCc1cccs1,25.1µM*,x,x,x,x,x
CC(NC(=O)Cn1cnnn1)C12CC3CC(CC(C3)C1)C2 (centres undefined),35.1%,-1.6%,3.1%,-1.6%,2.3%,-90.9*
SMILES,ALOX12 inh,p53 reactivator,ASM inhibitor,PINK1 expr mod,Mm-Cpn inhibitor,CCT modulator
O=C(CCN1CCN(C(=O)c2ccco2)CC1)Nc1ccc(F)cc1,-2.2%,5.1%,0.1%,0.7%,1.8%,1.3
Cc1noc(-c2cccs2)c1C(=O)NC(C)c1cccc2ccccc12 (centres undefined),-12.0%,x,x,x,x,x
Cc1nnc(N=c2ssnc2Cl)o1,3.16µM*,4.2%,-3.2%,u,1.6%,-1.5
CC(=O)Nc1cc(-c2ccccc2N(C)C)cn2c(-c3ccccc3)cnc12,44.7µM*,x,x,1.9%,x,-1.7
O=C(Cc1cccc2ccccc12)NCc1ccccn1,32.7%,x,x,x,x,x
CCC(CC)C(=O)N1N=C(c2cccc(OC)c2)CC1c1ccc2nccnc2c1 (centres undefined),11.5%,x,x,x,x,x
CC(CSc1nc2ccccc2o1)Cn1c(N2CCOCC2)nc2c1c(=O)[nH]c(=O)n2C (centres undefined),-23.5%,x,x,x,x,x
O=C(NCCCCc1ccccc1)C1CC(c2cccc(F)c2)=NO1 (centres undefined),-26.4%,-4.1%,22.4%,-1.5%,0.8%,-33.9*
O=S(=O)(c1cc(F)ccc1F)N1CCN(Cc2cccc3cccnc23)CC1,15.8µM*,x,x,x,x,x
CN(C)C(=O)CNS(=O)(=O)c1ccc(F)c(Cl)c1,-13.1%,x,x,x,x,x
CC(C)N1C(=O)C2(CCCC2)C1C(=O)NCc1cc(F)cc(F)c1 (centres undefined),48.1%,x,x,x,x,x
CC(=O)O[C@H](CC(=O)O)C[N+](C)(C)C,35.5µM*!,4.4%,2.3%,0.8%,1.1%,-1.8

# Compound activity as filed in PubChem.
